Compounds with a hit are over-represented: about 17% of the library has one in this group of screens.
TDP1 cell noCPT: qHTS for Inhibitors of human tyrosyl-DNA phosphodiesterase 1 (TDP1): qHTS in cells in absence of CPT; DT40 Tdp1-/- hTDP1 cells, no CPT, ATP luminescence, 48 h; 420,000 tested, 15% active; Potency, µM (doses to about 46.2 µM), hits mostly inhibitors; note: nearly all actives have a fitted effect of over 55% in size
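Cells were dispensed at 400 per well, compounds added by pin tool, plates incubated ≥48 hr at 37 °C, then CellTiter-Glo added for 30 min at room temperature before luminescence reading. Line: DT40 Tdp1-/- complemented with hTDP1; camptothecin omitted.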
TDP1 cell CPT: qHTS for Inhibitors of human tyrosyl-DNA phosphodiesterase 1 (TDP1): qHTS in cells in presence of CPT | chicken DT40 Tdp1-/-;hTDP1 cells + 20 nM CPT, ATP luminescence, 48 h | AID 686979, 2013 | Potency, µM (series often up to 46.2 µM), usual class: inhibitors | 420,000 tested, 12% active; note: nearly all actives have a fitted effect of over 55% in size
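Chicken DT40 Tdp1-/- cells complemented with human TDP1, 400 cells/well, exposed to compounds plus 20 nM camptothecin for at least 48 h at 37 C; viability read as ATP content by CellTiter-Glo luminescence.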
TGFb SMAD3 inh: qHTS for Inhibitors of TGF-b; HepG2 CAGA-GFP TGF-b/SMAD3 reporter, GFP fluorescence, 18 h; TGF-beta stimulated, 500 pg/mL final; Potency, µM (series often up to 46.1 µM), most hits filed as inhibitors; 410,000 tested, 1.2% active; AID 588855, 2011; note: nearly all actives have a fitted effect of over 65% in size
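First, reporter cells (HEPG2 CAGA-GFP) rested 2 h at 37 degrees C. Next, compounds were pinned in and TGF-beta added to 500 pg/mL final. After 18 h, GFP was imaged per cell and summed per well.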
S2 tox: Viability Counterscreen for Primary qHTS for Inhibitors of ATXN expression; 400,000 tested, 0.49% active; S2 cells (HEK-293 line with an ATXN2-luciferase reporter) viability, CellTiter-Fluor protease fluorescence, 24 h; Potency, µM (series often up to 56.7 µM), most hits filed as cytotoxic; note: nearly all actives have a fitted effect of over 40% in size
ATXN2 expr inh: Primary qHTS for Inhibitors of ATXN expression. Potency, µM (titrated, usually from 57 µM), actives largely listed as inhibitors. 360,000 tested, 0.72% active. HEK-293 ATXN2-luciferase reporter, luminescence, 24 h. AID 1745845, 2022; note: nearly all actives have a fitted effect of over 55% in size
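qHTS (up to 57 uM final) was run with 24 h compound exposure of reporter cells at 37 °C. Each well was multiplexed: SteadyGlo luminescence measured ATXN2-luciferase expression after a fluorogenic Gly-Phe-AFC viability readout (25 uM final).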
HepG2 tox: qHTS for Inhibitors of TGF-b: Cytotox Counterscreen | HepG2 CAGA-GFP viability, ATP luminescence, 18 h | Potency, µM (doses to about 46.1 µM), usual class: cytotoxic | 410,000 tested, 0.76% active | AID 588856, 2011
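HepG2 CAGA-GFP cells (1000/well, DMEM with 1% FBS) received compound, then TGF-beta at 500 pg/mL final, and were incubated 18 hours at 37 degrees C. Viability was read by CellTiter-Glo luminescence. Media-only wells were set as complete cell-killing and DMSO as no toxicity.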
Hits are given with their value; . = inactive; ? = inconclusive; / = not tested or not shown; [ ] = remark or other dose. Calls come from the whole dose curve; as a rule, active = well fitted curve in the direction sought with a large enough effect; inconclusive = small, poorly fitted or top-dose-only effect, or another doubt; inactive = no such curve, though single readings can be large; an effect the other way counts as inactive or inconclusive.

SMILES | TDP1 cell noCPT | TDP1 cell CPT | TGFb SMAD3 inh | S2 tox | ATXN2 expr inh | HepG2 tox
CCC(Sc1nnc2c3ccccc3n(C)c2n1)C(=O)Nc1nnc(C(C)C)s1 (stereo not given) | . | ? | . | . | . | .
CC(C)(C)c1ccc(OCC(=O)N(Cc2cccs2)C2CCS(=O)(=O)C2)cc1 (stereo not given) | ? | 16.4µM | . | ? | . | .
CCCN1Cc2cccc(C(=O)Nc3cc(C)cc(C)c3)c2C1=O | ? | . | . | . | . | .
O=C1NC[C@@H](CCCCN2C[C@H](Cc3ccccc3)N(CCc3ccc(O)cc3)C(=O)C2=O)N(Cc2ccccc2)C1=O | . | . | / | . | . | /
CC1Cc2ccccc2N1C(=O)CN(C)CC(=O)Nc1ccc(OC(F)(F)F)cc1 (stereo not given) | ? | 14.6µM | ? | . | . | .
O=C(COC(=O)c1ccc(S(=O)(=O)N2CCCCC2)cc1)Nc1ccccc1Cl | . | . | . | . | . | .
COC(=O)C1CC(O)CN1C(=O)Nc1cccc(C(F)(F)F)c1 (stereo not given) | . | . | . | . | . | .
Cc1cnc(C)c(-c2cc(F)cc3c2OC(CNC(=O)Cc2ccccc2C)C3)n1 (stereo not given) | ? | .[9.04 µM] | / | . | / | /
CC(C)(C)c1cc2nc(NCCc3ccc(S(N)(=O)=O)cc3)ccn2n1 | . | . | . | . | . | .
CCCCN1C(=O)c2ccc(C(=O)NC3(C)CCS(=O)(=O)C3)cc2C1=O (stereo not given) | ? | . | . | / | / | .
Cc1ccc(N(CC(=O)N2CCN(c3ccc(F)cc3)CC2)S(=O)(=O)c2c(C)nn(C)c2C)cc1 | ? | ? | . | ? | . | .
Cc1ccc(-n2nc3c(c2NC(=O)c2ccco2)CS(=O)C3)cc1 (stereo not given) | . | ? | . | . | . | .
O=S1(=O)NC(=NCc2ccco2)c2ccccc21 | . | . | . | . | . | .
CCN(Cc1ccncc1)C(=O)c1cc(COc2ccc(OC)cc2Cl)on1 | ? | 16µM | . | . | . | .
Cc1cc(NC(=O)c2c(-c3c(F)cccc3Cl)noc2C)no1 | . | . | . | . | / | .
CC1C/C(=C/c2ccncc2)C(=O)/C(=C/c2ccncc2)C1 (stereo not given) | 0.58µM | 0.65µM | 5.6µM | ? | / | 5.6µM
CSCCC(NC(=O)c1ccc(Cl)cc1Cl)C(=O)NCC(c1cccs1)N(C)C (stereo not given) | . | . | . | . | . | .
NCCC[C@H](N)C(=O)O | . | . | / | . | / | /
O=[N+]([O-])c1ccc(Oc2cc(NC3CCCCCCC3)c([N+](=O)[O-])cc2[N+](=O)[O-])cc1 | . | ? | . | . | . | .
CCN1CCN(c2nc(Nc3cccc(C)c3)nc(N)c2[N+](=O)[O-])CC1 | 18µM | ? | . | ? | . | .
COc1cc(-c2cc(NC(C)=O)c3ncc(-c4ccc(C(C)=O)cc4)n3c2)cc(OC)c1OC | ? | 29µM | ? | . | . | .
O=C1COc2ccc(-c3csc(=Nc4ccc(OC(F)F)cc4)n3CC3CCCO3)cc2N1 (stereo not given) | 16.4µM | ? | . | . | . | .
C=CCOc1cccc(C(=O)/C=C2/C(=O)Nc3ccccc32)c1 | 6.5µM | 7.3µM | 11µM | ? | ? | 10µM
COc1cc(CC(=O)OCC(=O)NC2CCCC2)cc(OC)c1OC | . | . | . | . | . | .
CCCSC1=NC2(CCN(C(=O)NC3CCCCC3)CC2)N=C1c1ccc(OC)cc1 | 23.1µM | 23.1µM | ? | ? | ? | .
SMILES | TDP1 cell noCPT | TDP1 cell CPT | TGFb SMAD3 inh | S2 tox | ATXN2 expr inh | HepG2 tox
Cc1sc2ncnc(N(C)Cc3cccs3)c2c1C | ? | ? | ? | . | . | .
CCS(=O)(=O)Nc1ccc(C2=NN(C(=O)c3ccco3)C(c3cccs3)C2)cc1 (stereo not given) | ? | ? | ? | ? | . | .
COc1ccc(C(=O)/C=C/C(=O)N(CC(=O)NC2CCCCC2)Cc2cccs2)c(O)c1 | 3.3µM | 1.6µM | ? | 27µM | ? | .
O=C(CSc1nc2ccccc2c(=O)n1Cc1ccco1)N1CCN(c2ccccc2)CC1 | 26µM | ? | . | . | . | .
Cc1ccc(-c2nnc(N3CC(C)OC(C)C3)c3ccccc23)cc1 (stereo not given) | 16µM | 29µM | . | . | .[11.3 µM] | .
CN(Cc1ccc2c(c1)CN(C(=O)c1cccc(N(C)C)c1)CCO2)Cc1cc(C2CC2)n[nH]1 | 23.1µM | .[9.04 µM] | / | ? | / | /
COc1ccc(C2CC(O)(c3ccccc3)Oc3c(C)ccc(C(C)C)c32)cc1 (stereo not given) | / | / | 15.8µM | / | / | .
Cn1ncc2c(Nc3cccc([N+](=O)[O-])c3)ncnc21 | ? | . | . | . | / | .
Cc1ccccc1CNC(=O)CN1C(=O)CSc2ccc(S(=O)(=O)N(C)C)cc21 | . | ? | ? | . | . | .
COc1ccc(-c2cn3c(n2)sc2cc(C(=O)NC4CCCCCC4)ccc23)cc1 | 7.31µM | ? | . | / | / | .
Cc1ccc(-n2nc3c([n+]2[O-])CCc2c-3no[n+]2[O-])cc1 | 16µM | ? | . | ? | ? | .
CC(=O)c1c(C)cc(C)c(CSc2nnc(-c3ccco3)o2)c1C | 22µM | 13µM | . | . | . | .
CCOC(=O)C1=CCN(S(=O)(=O)c2ccc(C)cc2)C1c1ccc(Br)cc1 (stereo not given) | ? | ? | ? | . | . | .
CCOC(=O)c1cc(C)n(Cc2ccc(OCC)c(OC)c2)c1C | ? | 11µM | . | ? | . | .
COc1ccc(CNCc2ccncc2)c(OC)c1 | . | . | . | . | . | .
COc1ccc(NC(=O)C2CCCN2S(=O)(=O)c2ccc3c(c2)CCC(=O)N3)c(OC)c1 (stereo not given) | 16µM | 13µM | . | . | . | .
CC1Cc2cc(S(=O)(=O)N3CCCCC3C)ccc2N1C(=O)C1CCC1 (stereo not given) | ? | ? | . | . | / | .
Cc1ccc(C)c(OCc2cc(C(=O)N3CCc4sccc4C3)no2)c1 | 23.1µM | 16.4µM | . | . | . | .
Cc1c(C(=O)N(Cc2cccc(Cl)c2)Cc2ccco2)oc2ccccc12 | . | ? | ? | . | . | .
CN(Cc1ccccc1F)c1ncnc2sccc12 | 21µM | ? | . | . | . | .
